# S2 tox: cell viability loss in ATXN counter-screen; AID 651635; Potency, µM (doses to about 56.7 µM), actives largely listed as cytotoxic; S2 cells (HEK-293 line with an ATXN2-luciferase reporter) viability, CellTiter-Fluor protease fluorescence, 24 h; actives 0.49% (n = 400,000); further: nearly all actives have a fitted effect of over 40% in size
# HepG2 viability: counter-screen for TGF-b inhibitors: cytotoxicity in HepG2 cells. Potency, µM (top dose mostly 46.1 µM), for inactives: at the highest dose activity change, negative = cytotoxicity, usual class: cytotoxic. HepG2 CAGA-GFP viability, ATP luminescence, 18 h. AID 588856. actives 0.76% (n = 410,000)
#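 CellTiter-Glo luminescence gave cytotoxicity after 18 hours at 37 degrees C. The cells were HepG2 CAGA-GFP in 1% FBS DMEM, stimulated with 500 pg/mL TGF-beta after compound addition. %Activity was normalised to no-cell wells (complete cell-killing) and DMSO (no toxicity), and curves were fitted and classified.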
# ATXN2 expr inh: reduces ATXN2 reporter expression in HEK-293 cells | HEK-293 ATXN2-luciferase reporter, luminescence, 24 h | Potency, µM (doses to about 57 µM), inactives show at the highest dose activity change, negative = inhibition, most hits filed as inhibitors | actives 0.72% (n = 360,000) | AID 1745845; further: on the % scale 0 is the no-effect control and ±100 the full control effect; nearly all actives have a fitted effect of over 55% in size
#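 ATXN2-luciferase reporter cells (luciferase flanked by upstream and downstream ATXN2 gene portions) were treated 24 h at 37 °C with compounds at up to 57 uM. SteadyGlo luminescence gave expression; GF-AFC fluorescence gave viability.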
# RORgamma inh: inhibitors of mouse ROR gamma transcriptional activity. P51450. Drosophila S2 Gal4-RORgamma UAS-luciferase reporter, 20 h. Potency, µM (top dose mostly 53.6 µM), inactives show top-dose activity change, negative = inhibition, hits mostly inhibitors. actives 5.4% (n = 310,000); further: on the % scale 0 is the no-effect control and ±100 the full control effect; nearly all actives have a fitted effect of over 60% in size
# Target sequence (P51450 whole entry, looked up, the tested form may be a part): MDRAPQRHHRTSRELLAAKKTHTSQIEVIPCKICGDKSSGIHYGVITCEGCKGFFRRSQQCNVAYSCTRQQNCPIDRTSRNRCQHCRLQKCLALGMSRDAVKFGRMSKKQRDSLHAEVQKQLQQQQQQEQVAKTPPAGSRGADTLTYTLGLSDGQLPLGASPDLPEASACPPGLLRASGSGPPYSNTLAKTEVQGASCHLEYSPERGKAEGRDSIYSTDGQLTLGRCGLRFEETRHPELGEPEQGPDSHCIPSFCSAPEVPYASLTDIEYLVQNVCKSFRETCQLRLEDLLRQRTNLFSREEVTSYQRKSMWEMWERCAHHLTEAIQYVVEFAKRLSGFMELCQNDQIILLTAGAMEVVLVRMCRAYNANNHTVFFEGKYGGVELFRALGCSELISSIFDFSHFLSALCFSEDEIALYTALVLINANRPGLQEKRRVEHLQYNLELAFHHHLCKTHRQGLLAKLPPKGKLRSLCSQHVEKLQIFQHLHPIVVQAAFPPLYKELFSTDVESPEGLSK
#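 In this cell-based reporter format, copper sulfate (700 uM final) drives Gal4–ROR gamma fusion expression from a metallothionein promoter in Drosophila Schneider cells; compounds preincubated 1 hr, reporter read after 20 hr at ambient temperature.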
# TGFb inhibitor: TGF-b pathway inhibition; HepG2 CAGA-GFP TGF-b/SMAD3 reporter, GFP fluorescence, 18 h; TGF-beta stimulated, 500 pg/mL final; Potency, µM (highest dose often 46.1 µM), without a hit: at the top dose activity, negative = inhibition, most hits filed as inhibitors; actives 1.2% (n = 410,000); AID 588855; further: on the % scale 0 is the no-effect control and ±100 the full control effect; nearly all actives have a fitted effect of over 65% in size
#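 Inhibition was scored as loss of TGF-beta-induced (500 pg/mL final, 18 hours, 37 degrees C) GFP in HEPG2 cells carrying a CAGA-GFP reporter, in DMEM with 1% FBS. Well GFP was summed per cell; Activity was normalised to unstimulated and stimulated DMSO wells, then concentration-response fitting.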
# Gal4-VP16 FLuc: inhibits Gal4-VP16 luciferase reporter, ROR gamma counter-screen | Drosophila S2 Gal4-VP16 UAS-luciferase, luminescence, 20 h | Potency, µM (series often up to 53.6 µM), for the others: at the highest dose activity, negative = inhibition, usual class: inhibitors | actives 3.5% (n = 310,000) | AID 2546;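 further: Gal4-VP16 expression switched on by copper sulfate through the metallothionein promoter; on the % scale 0 is the no-effect control and ±100 the full control effect; nearly all actives have a fitted effect of over 50% in size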
# * marks the source's active call; other numbers are inactive results; i = inactive; ? = inconclusive; nt = no result shown; [ ] = dose if it differs, or a comment. Most compounds without a hit are left out; they make up all but 6.3% or so of the library. The call rests on the fitted dose curve; in most records, active means well fitted curve in the direction sought with a large enough effect; inconclusive means small, poorly fitted or top-dose-only effect, or another doubt; inactive means no such curve, though single readings can be large; an effect the other way counts as inactive or inconclusive. Potency means the concentration at half of the fitted maximal effect.
SMILES,S2 tox,HepG2 viability,ATXN2 expr inh,RORgamma inh,TGFb inhibitor,Gal4-VP16 FLuc
CCOC(=O)c1c(-c2ccccc2)oc2cc(CN(C)C)c(O)c(CN(C)C)c12,i,-48%,14µM*,nt,-5%,nt
CCCCCCn1c2c(c(=N)c3c1CCC3)CCC2,i,-8%,8.9µM*,11µM*,?,11µM*
COc1cc(C(=O)Nc2ccc(S(=O)(=O)N(C)c3ccccc3)cc2)cc(OC)c1OC,i,-75%,6%,?,0%,10%
CCOc1cc(NC(=S)Nc2cccc(OC)c2)c(OCC)cc1NC(=O)C(C)C,i,-28%,1%,8.9µM*,1%,?
CC(C)C[C@@H]1Cc2[nH][nH]c(=O)c2[C@H](C)O1,i,nt,16%,nt,nt,nt
NC1=NN=C(c2ccc3c(c2)OCCO3)CS1,i,-7%,?,10µM*,-7%,10µM*
CCCCOc1ccc(CSC(CC(=O)O)C(=O)O)cc1 (configuration not stated),i,-24%,-10%,2.2µM*,?,-16%
Cc1cccc(C(O)(C(=O)NNc2ccc3ccccc3n2)c2cccc(C)c2)c1,i,-19%,-6%,10µM*,-39%,13µM*
Cc1ccc2[nH]c(=O)c(NC(N)=S)nc2c1,i,-1%,-1%,11µM*,6%,?
CSc1ccccc1NC(=S)NCc1ccc(Cl)cc1,i,-11%,0%,7.1µM*,-13%,11µM*
O=C1CC(c2ccccc2)CC(O)=C1C=Nc1ccccc1O (configuration not stated),i,-15%,nt,11µM*,-6%,-23%
CC(/C=C/c1ccccc1)=N\NC(=O)c1ccc(Br)cc1,i,-47%,-34%,0.5µM*,-13%,0.89µM*
CCCOc1ccc(CSCCNC(=S)Nc2ccccc2)cc1,i,-1%,0%,2.8µM*,?,?
CCN(C(=O)c1ccc(NC(C)=O)cc1)c1ccccc1C,i,0%,3%,23%,-17%,-4%
CC(C)N(C(=O)CSc1nc2ccccc2n1-c1ccccc1)C(C)C,i,-3%,-13%,11µM*,-10%,?
COc1ccc(-n2cc(-c3ccccc3)c3c(NC4CCCC4)ncnc32)cc1,nt,-56%,nt,nt,?,nt
COc1cccc(C2CC(=O)Nc3cc4c(cc32)OCO4)c1OC(C)C (configuration not stated),?,-17%,?,nt,-16%,nt
CCOc1cccc(C2C=C(c3ccc4c(c3)OCO4)NC(c3ccccc3F)N2)c1O (configuration not stated),nt,-33%,nt,nt,?,nt
CN1CCCC2(CCN(C(=O)c3cccn3C)CC2)C1,nt,nt,nt,-6%,nt,3%
CC(C)(C)OC(=O)COc1cc(OCC(=O)OC(C)(C)C)c2c(=O)cc(-c3ccccc3)oc2c1,20µM*,-88%,20µM*,-4%,?,4%
Cc1cc(C)c(NC(=S)N(CCN(C)C)Cc2cccs2)c(C)c1,i,-15%,-24%,17%,-13%,-9%[10 µM]
COc1ccc2c(-c3ccccc3)cc(=S)[nH]c2c1,i,5%,11%,1µM*,-2%,?
COc1cc(CNc2nc(C)c(-c3ccn(CC4CCCN(C)C4)n3)s2)ccc1F (configuration not stated),i,nt,nt,nt,nt,nt
COCCNC(=S)N(CCc1c(C)[nH]c2ccc(OC)cc12)Cc1ccco1,i,1%,12%,14%,-31%,15%
CCOC(=O)c1ccccc1NC(=O)CSc1ncc(C(=O)OCC)c(N)n1,i,-9%,-8%,6%,4%,0%
SMILES,S2 tox,HepG2 viability,ATXN2 expr inh,RORgamma inh,TGFb inhibitor,Gal4-VP16 FLuc
Fc1cccc(/C=N/Nc2ccccn2)c1,i,-13%,29%,11µM*,0%,?
O=C(NC(=S)Nc1cc(-c2nc3ccccc3[nH]2)ccc1Cl)c1ccc2c(c1)OCO2,?,-31%,-33%,13µM*,12%,-11%
Clc1cccc(-n2nnnc2NCc2ccccc2Oc2ccccn2)c1Cl,nt,nt,-9%,nt,nt,nt
CC(=O)Nc1cccc(C(=O)/C=C/c2ccc(Br)cc2)c1,nt,-38%,?,?,?,?
CCOc1ccccc1-c1cncc(NC)n1,i,0%,-1%,nt,2%,nt
O=[N+]([O-])c1cccc(/C=C/c2ccncc2)c1,i,-23%,42%,-10%,-17%,-15%
COc1cccc(NC(=O)c2cc3ccccc3o/c2=N\O)c1,i,-46%,nt,8.9µM*,-23%,20µM*
COc1cc(=O)n2c(c1C(=O)N(C)Cc1ccsc1)CCN(Cc1cnn(C)c1C)CC2,i,nt,nt,nt,nt,nt
Cc1ccc(C(=O)NC(=S)N(C)C2CCCCC2)cc1Br,nt,nt,nt,0.22µM*,nt,0.5µM*
Cc1ccc(C(=O)N2CCCC(N3CCN(c4cccc(C(F)(F)F)c4)CC3)C2)s1 (configuration not stated),?,-45%,nt,?,11µM*,-4%
O=C(N/N=C/c1ccc(O)cc1O)c1ccc(NC(=O)C2CCCCC2)cc1,?,-100%,5.6µM*,?,?,?
Cc1cc(Cn2cnc3c(cnn3C(C)(C)C)c2=O)ccc1F,nt,-6%,nt,nt,-15%,nt
N#Cc1nc(COc2ccc(-c3ccccc3)cc2)oc1NCCCN1CCOCC1,?,-43%,32µM*,?,7%,7%
COc1ccc(Nc2oc(COc3ccc(Cl)cc3)nc2C#N)cc1,?,-20%,14µM*,16µM*,-26%,?
COc1cc2c(cc1NC(=S)Nc1cccc(C(F)(F)F)c1)oc1ccccc12,?,-23%,-19%,?,?,?
COc1cccc(CNCc2c(C(=O)O)c(C)n(Cc3ccc(F)cc3Cl)c2C)c1OC,i,-13%,9%,nt,20%,nt
S=c1[nH]nc(-c2ccncc2)n1Cc1ccco1,?,-1%,2%,8%,7%,19%
CCn1c(=O)c(-c2nc3ccccc3[nH]2)c(O)c2ccccc21,i,-19%,-29%,0.16µM*,0%,0.63µM*
Cc1ccc(NC(=O)COC(=O)c2ccc3c(c2)OCO3)c(C)c1,i,-18%,nt,-1%,1%,0%
CC(C)Cn1c(N)c(C(=O)CSc2ccc3c(c2)OCCO3)c(=O)n(C)c1=O,i,-20%,?,?,-1%,11µM*
Cc1cc(C)cc(NC(=O)CSc2nnc(COc3ccccc3Cl)o2)c1,i,3%,13%,nt,-11%,nt

# Screens as filed in PubChem BioAssay.
